In PubChem BioAssay (NCI) one finds growth data, which are given here for eight compounds.

Compounds without any hit were thinned out: in the full panel of roughly 83,000, 20% have a hit.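 A percent growth of 40 corresponds to 60% growth inhibition; 0 means no net growth; -100 means all cells died. Active threshold: below 10.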 Unmarked numbers belong to inactive results. Active and inactive are the calls of the source.

Test systems include K-562 leukemia; MALME-3M melanoma; MDA-MB-231 breast; RXF 393 renal; SF-268 CNS; SF-295 CNS; SF-539 CNS; UACC-257 melanoma; M14 melanoma; HCT-15 colon; HT29 colon; SNB-75 CNS; SNB-19 CNS; U251 CNS; PC-3 prostate; UACC-62 melanoma; LOX IMVI melanoma; SK-MEL-28 melanoma; SK-MEL-2 melanoma; SK-MEL-5 melanoma.
Holding throughout (test): NCI-60 one-dose screen, 48 h (100 = growth as untreated, 0 = no growth, -100 = all killed)
Holding throughout (conditions): 10 µM unless noted

For `CCCCCCCCSc1ncnc2c1ncn2CO`, the growth in the experiment with K-562 leukemia is 73.7%; in the experiment with MALME-3M melanoma, 118%; in the experiment on MDA-MB-231 breast it was 98.2%; with RXF 393 renal it was 55.2%; in the experiment on SF-268 CNS it was 97.6%; in the experiment on SF-295 CNS, 67.7%. Also, the growth in the experiment on SF-539 CNS is 86.3%; with UACC-257 melanoma it was 81.6%; in the experiment with M14 melanoma, 97.7%; in the experiment on HCT-15 colon, 97.1%; in the experiment with HT29 colon, 91%; with SNB-75 CNS, 75.1%. The growth with SNB-19 CNS is 94.7%; in the experiment on U251 CNS, 74.7%; in the experiment with PC-3 prostate it was 75.6%; in the experiment with UACC-62 melanoma, 92.8%; in the experiment on LOX IMVI melanoma, 80.1%; with SK-MEL-28 melanoma, 101%. In the experiment on SK-MEL-2 melanoma, the growth was 95.8%.

With `Clc1cc(Cl)c(OCC#CI)cc1Cl`, the growth in the experiment with K-562 leukemia is 69.5%; with MALME-3M melanoma, 0.95% (active); in the experiment with MDA-MB-231 breast, 83.2%; in the experiment with RXF 393 renal, -11.9% (active); with SF-268 CNS, 98.6%; with SF-295 CNS, 101%. The growth with SF-539 CNS is 33.2%; in the experiment on UACC-257 melanoma it was -3.08% (active); in the experiment with M14 melanoma it was 37.7%; in the experiment with HCT-15 colon, 42.1%; with HT29 colon, 10.4%; with SNB-75 CNS it was 87.6%. Further, the growth is 108% with SNB-19 CNS; 78.9% in the experiment with U251 CNS; 75.6% in the experiment on PC-3 prostate; 62.8% with UACC-62 melanoma; -56% (active) in the experiment on LOX IMVI melanoma; 17.2% with SK-MEL-28 melanoma. Also, the growth in the experiment with SK-MEL-2 melanoma is 75.8%.

`CO[C@H]1CC(O[C@@H]2/C(C)=C/C[C@@H]3C[C@@H](C[C@]4(CC[C@H](C)[C@@H](C5CCCCC5)O4)O3)OC(=O)[C@@H]3C=C(C)/C(=N/O)[C@H]4OC/C(=C\C=C\[C@@H]2C)[C@]43O)O[C@@H](C)C1O` (some centres not stated): the growth in the experiment with K-562 leukemia is -36.7% (active); with MALME-3M melanoma it was -46.3% (active); in the experiment with MDA-MB-231 breast it was -89% (active); in the experiment with RXF 393 renal, -97.2% (active); with SF-268 CNS it was -92.2% (active); with SF-295 CNS, -89.5% (active). In addition, the growth is -68.8% (active) in the experiment on SF-539 CNS; -81.6% (active) with UACC-257 melanoma; -81.4% (active) with M14 melanoma; -75.1% (active) with HCT-15 colon; -70.9% (active) in the experiment on HT29 colon; -90.4% (active) in the experiment on SNB-75 CNS. The growth with SNB-19 CNS was -96.6% (active); in the experiment with U251 CNS, -87.6% (active); with PC-3 prostate it was -80.4% (active); in the experiment with UACC-62 melanoma, -93.4% (active); in the experiment on LOX IMVI melanoma, -92.9% (active); in the experiment with SK-MEL-28 melanoma, -87.3% (active). For the same compound, the growth in the experiment on SK-MEL-2 melanoma is -71.8% (active).

For `ClC1=C(Cl)C(=C2C(Cl)=C(Cl)C(Cl)=C2Cl)C(Cl)=C1Cl`, the growth in the experiment on K-562 leukemia is 87.1%; with MALME-3M melanoma, 106%; in the experiment on MDA-MB-231 breast, 110%; with RXF 393 renal, 106%; in the experiment on SF-268 CNS it was 102%; with SF-295 CNS, 99.2%. Also, the growth in the experiment with SF-539 CNS was 104%; with UACC-257 melanoma, 92.3%; with M14 melanoma, 102%; in the experiment with HCT-15 colon, 106%; in the experiment on HT29 colon it was 96.2%; in the experiment with SNB-75 CNS, 94.4%. Moreover, the growth in the experiment on SNB-19 CNS was 105%; in the experiment with U251 CNS, 103%; in the experiment on SK-MEL-5 melanoma it was 103%; with UACC-62 melanoma it was 99.3%; in the experiment on LOX IMVI melanoma, 97.9%; with SK-MEL-28 melanoma, 111%. Besides, the growth in the experiment on SK-MEL-2 melanoma is 95.8%.

For the compound `C[n+]1c2ccccc2c(NC2CCNCC2)c2[nH]c3ccccc3c21`, the growth with K-562 leukemia is 12.7%; in the experiment with MALME-3M melanoma, -15.7% (active); in the experiment on MDA-MB-231 breast it was 17.1%; in the experiment on RXF 393 renal, -13.7% (active); in the experiment on SF-268 CNS it was -31% (active); in the experiment with SF-295 CNS it was 13.6%. Also, the growth is 16.7% with SF-539 CNS; 57.2% in the experiment with UACC-257 melanoma; 60.1% in the experiment on M14 melanoma; 87.5% in the experiment on HCT-15 colon; 2.95% (active) with HT29 colon; 7.49% (active) with SNB-75 CNS. Besides, the growth in the experiment on SNB-19 CNS is -12.4% (active); with U251 CNS it was 1.08% (active); in the experiment on SK-MEL-5 melanoma, 7.09% (active); in the experiment on UACC-62 melanoma, -73.3% (active); with LOX IMVI melanoma it was 13.2%; with SK-MEL-28 melanoma, 10.6%. The growth in the experiment with SK-MEL-2 melanoma was -46.4% (active).

As for `O=C(Oc1ccc[nH]c1=O)c1cccc(Cl)c1`, the growth in the experiment on K-562 leukemia was 104%; in the experiment with MALME-3M melanoma it was 104%; with MDA-MB-231 breast it was 103%; in the experiment with RXF 393 renal, 163%; with SF-268 CNS, 101%; in the experiment with SF-295 CNS, 108%. Besides, the growth is 88.2% with SF-539 CNS; 113% with UACC-257 melanoma; 95.8% with M14 melanoma; 91.2% in the experiment on HCT-15 colon; 97.4% with HT29 colon; 53.2% in the experiment on SNB-75 CNS. The growth in the experiment on SNB-19 CNS is 85.8%; with U251 CNS, 92.7%; in the experiment on SK-MEL-5 melanoma it was 99.8%; in the experiment on UACC-62 melanoma it was 95.3%; in the experiment with LOX IMVI melanoma, 90.8%; with SK-MEL-28 melanoma it was 127%. The growth with SK-MEL-2 melanoma was 108%.

For `C[n+]1c2ccccc2c(Nc2ccc(N3CCCCC3)cc2)c2[nH]c3ccccc3c21`, the growth with K-562 leukemia is -74% (active); with MALME-3M melanoma it was -77.8% (active); in the experiment with MDA-MB-231 breast, -91.1% (active); in the experiment with RXF 393 renal, -96.5% (active); with SF-268 CNS it was -93.4% (active); with SF-295 CNS, -85.7% (active). The growth in the experiment on SF-539 CNS was -99.1% (active); in the experiment with UACC-257 melanoma, -98.7% (active); with M14 melanoma, -97.3% (active); with HCT-15 colon, -78.8% (active); in the experiment with HT29 colon, -85% (active); with SNB-75 CNS, -94% (active). The growth in the experiment with SNB-19 CNS is -89.8% (active); with U251 CNS, -98% (active); with SK-MEL-5 melanoma, -98.3% (active); in the experiment with UACC-62 melanoma, -97.8% (active); in the experiment on LOX IMVI melanoma, -86.2% (active); in the experiment on SK-MEL-28 melanoma it was -98.9% (active). In addition, the growth with SK-MEL-2 melanoma is -97.9% (active).

As to `O=C(Nc1ccc(C2=NCCCN2)cc1)Nc1ccc(C2=NCCCN2)cc1`, the growth with K-562 leukemia was 76.1%; in the experiment with MALME-3M melanoma it was 104%; in the experiment with MDA-MB-231 breast, 112%; with RXF 393 renal it was 106%; with SF-268 CNS, 96.8%; with SF-295 CNS, 92.2%. The growth in the experiment on SF-539 CNS is 80.1%; in the experiment on UACC-257 melanoma, 96.1%; with M14 melanoma, 92.7%; in the experiment on HCT-15 colon, 106%; in the experiment with HT29 colon, 92.4%; with SNB-75 CNS, 94.5%. For the same compound, the growth in the experiment on SNB-19 CNS is 96.7%; with U251 CNS, 93.7%; in the experiment on SK-MEL-5 melanoma, 69.7%; in the experiment with UACC-62 melanoma it was 87.7%; in the experiment on LOX IMVI melanoma, 89.9%; with SK-MEL-28 melanoma, 86.9%. Also, the growth in the experiment on SK-MEL-2 melanoma was 49%.
